Experimental data: PubChem BioAssay
Activity calls are given as the source filed them. The rule behind the calls is not given here.

Assay: blockers of DNA damage checkpoint Chk1 activation – imaging, HeLa, hydroxyurea, phospho-Chk1 antibody, percent positive cells, primary screen (AID 1186)
Conditions: hydroxyurea-induced phospho-Chk1 immunofluorescence imaging, higher = more signal

SMILES	z-score
CC(C)OC(=O)C=C1C[C@@H](c2ccc(C#N)cc2)O[C@@H](c2ccc(C#N)cc2)O1	0.296 (inactive)
COC(=O)C1(C)C=C2C(=C(c3ccccc3)C(=O)C2C)CN1 (stereo unspecified)	0.74 (inactive)
C=C(COC)/C(=C/C[C@H](OC(=O)c1ccncc1)c1ccc(CO)o1)c1cc(C(=O)OC)ccc1OC	-0.35 (inactive)
CC(C)=C1C(=O)C(c2ccccc2)=C2CN3C(=O)N(CCc4ccccc4)C(=O)[C@]3(Cc3ccc(F)cc3)[C@H]21	0.0852 (inactive)
O=C1NC(=O)C2C1C=CC(C(O)Cc1ccccc1)N2Nc1ccccn1 (stereo unspecified)	-0.349 (inactive)
CC(C)(C)N1CC=CC23O[C@@H]4C=CCCOC(=O)C4[C@H]2C(=O)N(CCCCCO)[C@@H]3C1=O (stereo partly specified)	-1.05 (inactive)
CN(C)c1ccc(C(O)C2C=CC3C(=O)N(c4ccccc4)C(=O)C3N2Nc2ccccc2F)cc1 (stereo unspecified)	-0.0191 (inactive)
CC(C)(C)OC(=O)CC[C@]1(C(=O)NCc2ccccc2)N=C(c2ccc(OCCCO)cc2)O[C@H]1c1ccccc1	-0.179 (inactive)
COC(=O)[C@]1(CO)N=C(c2ccc(OCCCO)cc2)O[C@@H]1c1ccccc1N=[N+]=[N-]	0.0389 (inactive)
COC(=O)[C@@]1(Cc2ccc(F)cc2)[C@H]2c3cc(C(=O)N(C)C)n(Cc4ccc(OC)c(OC)c4)c3C[C@H]2CN1C(=O)c1ccccc1	0.427 (inactive)
CCOc1ccc(N2C(=O)/C(=C/C=C/c3ccccc3OC)S(=O)(=O)C2c2cccc([N+](=O)[O-])c2)cc1 (stereo unspecified)	-0.322 (inactive)
CN(C)CCCNC(=O)[C@@H]1c2ccccc2C(=O)N(Cc2cc(F)cc(C(F)(F)F)c2)[C@H]1c1ccc(CO)cc1	0.241 (inactive)
CC(C)(C)OC(=O)CC[C@]1(C(N)=O)COC(c2ccc(OCCCO)cc2)=N1	0.764 (inactive)
CCCCCN1CC=CC23O[C@@H]4C=CCOC(=O)[C@@H]4[C@H]2C(=O)N(C(CO)C(C)C)[C@@H]3C1=O (stereo partly specified)	-0.0211 (inactive)
C=C(/C(=C/C[C@@H](OC(=O)c1ccncc1)c1ccc(OCCO)cc1)c1cnc2ccccc2c1)C(C)C	-0.452 (inactive)
O=C1O[C@@H](c2ccccc2)[C@@H](c2ccccc2)N2[C@@H](c3ccc(OCCO)cc3)[C@]3(C(=O)Nc4ccc(C#CCCO)cc43)[C@@H](C(=O)N3CCCCCCC3)[C@H]12	-0.148 (inactive)
Cc1ccc(C2CC=C(C(=O)O)CN2S(=O)(=O)c2ccc(C)cc2)cc1 (stereo unspecified)	-0.185 (inactive)
Cc1ccc(S[C@]2(C(=O)O)CC(=O)N(Cc3ccccc3)[C@@H]2c2ccc(CO)cc2I)cc1	-0.123 (inactive)

SMILES	z-score
CCOC(=O)C[C@H]1[C@H](OC(=O)c2ccc(C(=O)c3ccccc3)cc2)[C@@H](NC(=O)c2ccc(-c3ccccc3)cc2)c2cc(OCCCO)ccc2N1C(=O)c1ccc2ccccc2n1	-0.916 (inactive)
C=CCN1C(=O)[C@]2(O[C@H](CCn3cc(CCO)nn3)[C@@H]([Si](C)(C)c3ccc(OC)cc3)[C@@H]2C)c2cc(N3CCOC3=O)ccc21	-0.203 (inactive)
CN(C)C(=O)[C@@]1(Cc2ccccc2)N=C(c2ccc(OCCCO)cc2)O[C@H]1c1ccccc1CN=[N+]=[N-]	0.264 (inactive)
COc1ccc([Si](C)(C)[C@H]2[C@H](CC(=O)N3CCC[C@H]3CO)O[C@@]3(C(=O)N(Cc4cccc(N5C(=O)COc6ccccc65)c4)c4ccccc43)[C@@H]2C)cc1	0.0942 (inactive)
COCCCNC(=O)[C@@]1(CCS(=O)(=O)c2ccccc2)N=C(c2ccc(OCCCO)cc2)O[C@H]1c1ccccc1	-0.213 (inactive)
COCCCNC(=O)[C@]1(Cc2ccccc2)N=C(c2ccc(OCCCO)cc2)O[C@@H]1c1ccccc1	-0.117 (inactive)
COc1ccccc1CN1C(=O)c2ccccc2[C@@]2(Cc3ccccc3N(C(C)C)C2=O)[C@@H]1c1ccc(CO)cc1	-0.014 (inactive)
CC(C)N1CC=CC23O[C@@H]4C=CCCOC(=O)C4[C@H]2C(=O)N(CCCCCCO)[C@@H]3C1=O (stereo partly specified)	-0.478 (inactive)
CCCNC(=O)[C@@H]1c2ccccc2C(=O)N(c2ccc(C)cn2)[C@H]1c1ccc(CO)cc1	0.929 (inactive)
CCCNC(=O)[C@@H]1c2ccccc2C(=O)N(Cc2ccccc2Cl)[C@H]1c1ccc(CO)cc1	-0.258 (inactive)
O=C1C[C@]2(c3ccc([N+](=O)[O-])cc3)C(=O)N(CCN3CCOCC3)c3cc(CO)ccc3[C@H]2N1CC12CC3CC(CC(C3)C1)C2	0.416 (inactive)
CN1C(=O)C2C=CC(C(O)c3ccc(Br)cc3)N(N(c3ccccc3)c3ccccc3)C2C1=O (stereo unspecified)	0.63 (inactive)
CC1CC/C=C\[C@H]2OC34C=CCN(C(C)C)C(=O)[C@H]3N(CCCO)C(=O)[C@@H]4C2C(=O)O1 (stereo partly specified)	-0.471 (inactive)
CCCC[C@H]1OB(O)C[C@H]2C1=C(C)C[C@H]1C(=O)N(C)C(=O)[C@H]12	0.327 (inactive)
O=C(CS)NCCCCCNC(=O)[C@H]1C[C@H]2C(=O)N3CCC[C@H]3C(=O)N2[C@H]1c1cccc(OCCO)c1	-0.58 (inactive)
COCCOC(=O)N1C(=O)[C@@]2(c3cc(C#Cc4ccc(OC)cc4)ccc31)[C@H](C(=O)N1CCN(c3ncccn3)CC1)[C@H]1C(=O)O[C@H](c3ccccc3)[C@H](c3ccccc3)N1[C@@H]2c1ccc(OCCO)cc1	-0.102 (inactive)
C=CCNC(=O)[C@H]1[C@@H]2C(=O)O[C@@H](c3ccccc3)[C@@H](c3ccccc3)N2[C@@H](c2ccc(O)cc2)[C@]12C(=O)N(C(=O)OCCOC)c1ccc(C#CC3=CCCCC3)cc12	-0.411 (inactive)
COCCCNC(=O)[C@@]1(C)c2ccccc2C(=O)N(Cc2ccc(OC(F)(F)F)cc2)[C@H]1c1ccc(CO)cc1	-0.143 (inactive)
